About 83,000 compounds went through this panel and 20% of them were active in at least one assay; those are over-represented in the sample as a whole.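 48-hour exposure, single concentration, 96-well plates; percent growth endpoint where 0 means no net growth. Active: below 10.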 Values without a mark were called inactive. Activity calls are given as the source filed them.

For one assay, the system named is TK-10 renal. The experiment in a line: NCI-60 one-dose screen, 48 h (100 = growth as untreated, 0 = no growth, -100 = all killed). As to conditions: 10 µM unless noted.
`CN(C)c1ccc2nc3ccc(=[N+](C)C)c([N+](=O)[O-])c-3sc2c1`: the growth is 71.3%.
Regarding `COc1cc(C(=O)/C=C/c2c(Cl)nc3sccn23)cc(OC)c1OC`, the growth was 106%.
Take `CNc1ccc(Nc2cccc(C)c2)c2c1C(=O)c1ccccc1C2=O`: the growth is 100%.
Same read-out and setting: for `Cc1cc(O)c(C2=NN(c3ccc(S(N)(=O)=O)cc3)C(c3ccccc3O)C2)cc1Cl` (centres undefined) the value was 41.5%; for `CCN1C(=O)N(CC)C2Nn3c(s/c(=C4\C(=O)N(CCC(C)C)c5ccccc54)c3=O)=NC21` (centres undefined), 38.3%; for `C=C(C)[C@@H]1CC[C@]2(N=C=O)CC[C@]3(C)[C@H](CC[C@@H]4[C@@]5(C)Cc6c([nH]c7ccccc67)C(C)(C)[C@@H]5CC[C@]43C)[C@@H]12`, 21.1%.
On the same count and under the same terms, for `O=C1CSC(c2c(Cl)cccc2Cl)N1c1nc(Cl)cc(=O)[nH]1` (centres undefined) the value was 161%; for `COc1ccc(OC)c(/C=C/C(=O)N/N=C/c2ccccc2)c1`, 56.7%; for `Oc1ccc(-c2nc3ccc4[nH]ncc4c3c3c2CCCC3)c2cccnc12`, 17.4%.
The same measure, in the same setting: for `Cc1cc(O)c(C2=NN(c3ccc(S(N)(=O)=O)cc3)C(/C=C/c3ccccc3)C2)cc1Cl` (centres undefined) the value was 68.3%; for `COc1ccc(C2=Nn3c(nnc3-c3cc(Cl)cc(Cl)c3Cl)SC2)cc1`, 57.5%; for `O=S(=O)(NCCCNc1cc(-c2c(-c3cccc(O)c3)nc3sccn23)ccn1)c1cccc2ccccc12`, 82.7%.
For `c1cc(-c2nnc(SSc3ncnc4nc[nH]c34)o2)ccn1`, the growth is 17%.
Still for that read-out and setting: for `CC[C@H](C)C(=O)O[C@H]1CCC=C2C=C[C@H](C)[C@H](CC[C@@H]3CC=CC(=O)O3)[C@H]21` the value was 105%; for `COc1cc(CCC[P+](c2ccccc2)(c2ccccc2)c2ccccc2)c(OC)c(OC)c1OC`, 91%.
As for `COc1ccc(C(=O)/C=C/c2sc(Cl)nc2Cl)cc1`, the growth was 104%.
The same measure, in the same setting: for `COc1ccc(C(=S)N2CCN(c3cccc(C)c3)CC2)cc1OC` the value was 92.7%; for `Cc1cc2nc3ccc(N=Nc4ccc(N(C)C)cc4)cc3n(-c3ccccc3)c-2cc1=N`, -82.2% (active); for `CC(=O)CC(c1cccs1)c1c(-c2ccccc2)[nH]c2ccccc12` (centres undefined), 134%.
On the same count and under the same terms, for `COc1ccc(-n2c(N)c(-c3nc4ccccc4[nH]3)cc(C#N)c2=O)cc1` the value was 103%; for `Cc1ncc(C(=O)Nc2ccc(CN3CCN(C)CC3)c(C(F)(F)F)c2)cc1C#Cc1ccc(N)nc1`, -28.2% (active).
For `COC(=O)/C=C1\S/C(=N\Nc2ccc([N+](=O)[O-])cc2[N+](=O)[O-])N(C2CCCCC2)C1=O`, the growth was 60.2%.
`COc1c(B(O)O)cc(F)cc1-c1nc2ccc3[nH]ncc3c2c2c1CCCC2`: the growth was 21.5%.
Regarding `CCCCCCN1C(=O)/C(=c2\sc3n(c2=O)C2C(NN=3)N(CC)C(=O)N2CC)c2ccccc21` (centres undefined), the growth was 3.21% (active).
For `S=c1nc(-c2ccccc2)oc(=NC2CCCCC2)n1C1CCCCC1`, the growth is 32.8%.
Regarding `CNC(=O)c1[nH]cc(-c2ccccc2)c1-c1cc(OC)c2c(c1OC)OCO2`, the growth was 106%.
Turning to `CCCCCCN(CCCCCC)c1ccc(/C=C2/SC(=O)NC2=O)c(C)c1`, the growth is 108%.
With `CC(=O)OC[C@H]1OC(Sc2sc(C(=O)c3ccc(Br)cc3)c(N)c2-c2nc3ccccc3s2)[C@H](OC(C)=O)[C@@H](OC(C)=O)[C@H]1OC(C)=O` (some centres undefined), the growth is 128%.
Consider `N#Cc1ccc(NC(=O)c2sc3nc4c(cc3c2N)C(=O)CCC4)cc1`, for which the growth is 65.9%.
Same read-out and setting: for `NS(=O)(=O)c1ccc(-n2nc(-c3ccc(Cl)cc3)c3ccccc3c2=O)cc1` the value was 152%; for `COc1cccc(OC)c1C(=O)N[C@@H]1C(=O)N2[C@@H]1SC(C)(C)[C@@H]2C(=O)O`, 106%.
Turning to `N/C(=N\c1nc2ccccc2s1)NC(=O)Nc1cccc2ccccc12`, the growth is 55%.
For `COc1ccc(/C=C/c2c(C(=O)/C=C/c3ccc(C(F)(F)F)cc3)c(C)nc3ccccc23)cc1`, the growth is -14% (active).
The same measure, in the same setting: for `COc1c(B(O)O)cc(C)cc1-c1nc2ccc3[nH]ncc3c2c2c1CCCC2` the value was 19.7%.
`COc1cc(C(=O)c2cc(C)c3[nH]c4ccc(O)cc4c3c2C)cc(OC)c1OC`: the growth was 93.3%.
In the case of `COc1ccc(/C=C/c2c(C(=O)/C=C/c3ccc(Cl)cc3)c(C)nc3ccccc23)cc1`, the growth is 56.2%.
As to `O=c1ccc(N=Nc2ccc([N+](=O)[O-])cc2)ccc1O`, the growth was 47.9%.

The test system of the next assay is ACHN renal. The description is as above. The settings on record: 10 µM unless noted.
Consider `CN(C)c1ccc2nc3ccc(=[N+](C)C)c([N+](=O)[O-])c-3sc2c1`, for which the growth is 27.9%.
For `COc1cc(C(=O)/C=C/c2c(Cl)nc3sccn23)cc(OC)c1OC`, the growth is 86.4%.
On to `CNc1ccc(Nc2cccc(C)c2)c2c1C(=O)c1ccccc1C2=O`, for which the growth was 78.1%.
With `Cc1cc(O)c(C2=NN(c3ccc(S(N)(=O)=O)cc3)C(c3ccccc3O)C2)cc1Cl` (centres undefined), the growth was 7.54% (active).
`CCN1C(=O)N(CC)C2Nn3c(s/c(=C4\C(=O)N(CCC(C)C)c5ccccc54)c3=O)=NC21` (centres undefined): the growth was 67.6%.
For `C=C(C)[C@@H]1CC[C@]2(N=C=O)CC[C@]3(C)[C@H](CC[C@@H]4[C@@]5(C)Cc6c([nH]c7ccccc67)C(C)(C)[C@@H]5CC[C@]43C)[C@@H]12`, the growth is 99%.
Still for that read-out and setting: for `O=C1CSC(c2c(Cl)cccc2Cl)N1c1nc(Cl)cc(=O)[nH]1` (centres undefined) the value was 111%; for `COc1ccc(OC)c(/C=C/C(=O)N/N=C/c2ccccc2)c1`, 62.8%; for `Oc1ccc(-c2nc3ccc4[nH]ncc4c3c3c2CCCC3)c2cccnc12`, 2.65% (active).
The same measure, in the same setting: for `Cc1cc(O)c(C2=NN(c3ccc(S(N)(=O)=O)cc3)C(/C=C/c3ccccc3)C2)cc1Cl` (centres undefined) the value was 33.1%; for `COc1ccc(C2=Nn3c(nnc3-c3cc(Cl)cc(Cl)c3Cl)SC2)cc1`, 33.5%.
As for `O=S(=O)(NCCCNc1cc(-c2c(-c3cccc(O)c3)nc3sccn23)ccn1)c1cccc2ccccc12`, the growth was 38.9%.
In the case of `c1cc(-c2nnc(SSc3ncnc4nc[nH]c34)o2)ccn1`, the growth was 45%.
As for `CC[C@H](C)C(=O)O[C@H]1CCC=C2C=C[C@H](C)[C@H](CC[C@@H]3CC=CC(=O)O3)[C@H]21`, the growth is 86.9%.
On the same count and under the same terms, for `COc1cc(CCC[P+](c2ccccc2)(c2ccccc2)c2ccccc2)c(OC)c(OC)c1OC` the value was 83.4%; for `COc1ccc(C(=O)/C=C/c2sc(Cl)nc2Cl)cc1`, -44.5% (active); for `COc1ccc(C(=S)N2CCN(c3cccc(C)c3)CC2)cc1OC`, 79.7%.
Consider `Cc1cc2nc3ccc(N=Nc4ccc(N(C)C)cc4)cc3n(-c3ccccc3)c-2cc1=N`, for which the growth is -92% (active).
Still for that read-out and setting: for `CC(=O)CC(c1cccs1)c1c(-c2ccccc2)[nH]c2ccccc12` (centres undefined) the value was 89.9%; for `COc1ccc(-n2c(N)c(-c3nc4ccccc4[nH]3)cc(C#N)c2=O)cc1`, 75.9%.
`Cc1ncc(C(=O)Nc2ccc(CN3CCN(C)CC3)c(C(F)(F)F)c2)cc1C#Cc1ccc(N)nc1`: the growth was -20% (active).
Same read-out and setting: for `COC(=O)/C=C1\S/C(=N\Nc2ccc([N+](=O)[O-])cc2[N+](=O)[O-])N(C2CCCCC2)C1=O` the value was 42.3%; for `COc1c(B(O)O)cc(F)cc1-c1nc2ccc3[nH]ncc3c2c2c1CCCC2`, 9.67% (active); for `CCCCCCN1C(=O)/C(=c2\sc3n(c2=O)C2C(NN=3)N(CC)C(=O)N2CC)c2ccccc21` (centres undefined), -43% (active).
As for `S=c1nc(-c2ccccc2)oc(=NC2CCCCC2)n1C1CCCCC1`, the growth is 15.4%.
The same measure, in the same setting: for `CNC(=O)c1[nH]cc(-c2ccccc2)c1-c1cc(OC)c2c(c1OC)OCO2` the value was 95.8%; for `CCCCCCN(CCCCCC)c1ccc(/C=C2/SC(=O)NC2=O)c(C)c1`, 93.4%.
Consider `CC(=O)OC[C@H]1OC(Sc2sc(C(=O)c3ccc(Br)cc3)c(N)c2-c2nc3ccccc3s2)[C@H](OC(C)=O)[C@@H](OC(C)=O)[C@H]1OC(C)=O` (some centres undefined), for which the growth was 90.5%.
For `N#Cc1ccc(NC(=O)c2sc3nc4c(cc3c2N)C(=O)CCC4)cc1`, the growth is 108%.
Still for that read-out and setting: for `NS(=O)(=O)c1ccc(-n2nc(-c3ccc(Cl)cc3)c3ccccc3c2=O)cc1` the value was 94.8%; for `COc1cccc(OC)c1C(=O)N[C@@H]1C(=O)N2[C@@H]1SC(C)(C)[C@@H]2C(=O)O`, 98.4%; for `N/C(=N\c1nc2ccccc2s1)NC(=O)Nc1cccc2ccccc12`, 42.1%.
Take `COc1ccc(/C=C/c2c(C(=O)/C=C/c3ccc(C(F)(F)F)cc3)c(C)nc3ccccc23)cc1`: the growth was -94.3% (active).
For `COc1c(B(O)O)cc(C)cc1-c1nc2ccc3[nH]ncc3c2c2c1CCCC2`, the growth is 57%.
For the compound `COc1cc(C(=O)c2cc(C)c3[nH]c4ccc(O)cc4c3c2C)cc(OC)c1OC`, the growth is 24.3%.
With `COc1ccc(/C=C/c2c(C(=O)/C=C/c3ccc(Cl)cc3)c(C)nc3ccccc23)cc1`, the growth was 13.5%.
For `O=c1ccc(N=Nc2ccc([N+](=O)[O-])cc2)ccc1O`, the growth is 16.5%.

The values above are taken from PubChem BioAssay (NCI).
